Here are results for 19 compounds from PubChem BioAssay (EPA / NIEHS).

Active and inactive are the calls of the source. How the source made its calls: active means hit-call score of the fitted dose curve at least 0.9, where 1 is the maximum; inactive means score below 0.9.

This test can be described thus: CCTE_Shafer_MEA_dev_interburst_interval_mean: CCTE's Neural Network Formation Assay for Mean Interburst Interval, Shafer Lab (AID 2284046). Here is the method:
CCTE_Shafer_MEA_dev assay is conducted using Axion Biosystems 48 well microelectrode array (MEA) plates and Maestro recording system. Each well of the MEA plate contains a grid of 16 microelectrodes embedded in the culture surface. Electrically active cells, such as neurons, can be cultured over the electrodes, and electrical activity in these cells can be recorded extracellularly. The spontaneous firing of neurons is captured from each electrode on a microsecond timescale providing both temporally and spatially precise data. […] The CCTE_Shafer_MEA_dev assay uses primary cultures of rat cortical neurons. Recordings are made on days post-plating 5, 7, 9 and 12. As these cultures mature over time, neural networks develop functional activity and form cohesive networks in which electrical activity can be highly coordinated. CCTE_Shafer_MEA_dev_interburst_interval_mean is 1 of 19 assay components of the CCTE_Shafer_MEA_dev assay. It measures the average time interval between consecutive single-electrode bursts (temporally-clustered groups of action potential firing) during a recording in a microelectrode array (MEA) using Axion Biosystems Maestro 768 channel amplifier with the AxIS adaptive spike detector. The mean inter-burst interval is averaged across the actively bursting electrodes to report a well-mean value. To collapse across multiple recordings made on days post-plating 5, 7, 9 and 12, the trapezoidal area-under-the-curve of the component is calculated.Data from the assay component CCTE_Shafer_MEA_dev_interburst_interval_mean was analyzed into 1 assay endpoint. This assay endpoint, CCTE_Shafer_MEA_dev_interburst_interval_mean, was analyzed in the negative analysis fitting direction relative to DMSO as the negative control and baseline of activity. Using a type of functional reporter, gain or loss-of-signal activity can be used to understand electrical activity.
On the day prior to culture, each well was coated thoroughly with 150 uL of 0.05% polyethyleneimine (PEI, Sigma Cat P3143) in 50 mM HEPES (Sigma Cat H7523) at a pH of 8. The plate was incubated at 37C for one hour. PEI was rinsed out with 500 uL of sterile water three times. Plates were stored at 4C until the day of culture. This culture was plated at a seeding density of 1.5 x 10^5 cells/well on a 48-well MEA plate, prepared as described above. Cells were administered via a 25 uL media/laminin ([…]; Sigma Cat L2020-1MG) drop directly onto the microelectrode array, as adding the cells with the laminin results in better attachment than pre-coating with laminin. After 2 hours, an additional 475 uL of cortical media was added and the cells returned to the incubator. Exposure starts at day 0 of plating and is continued over twelve days of network development until the experiment is terminated. Cells are fed with fresh medium on DIV 5 and 9, following the recordings on those days. The entire volume of media in the well is exchanged and any vehicle or compound treatment is renewed. Complete details are found in OP-NHEERL/ISTD/SBB/TJS/2015-03-r0 (available on request, email shafer.tim@epa.gov). Measurement of the electrical activity is non-invasive, and recordings can be made from the same plate over multiple different days of the culture. In cortical neurons, this allows for the measurement of extracellular action potentials over the period during which networks form in the MEA plate.
Consider `OC(O)C(F)(F)C(F)(F)F`, for which the compound was called inactive.
The same measure, in the same setting: under `FC(F)(F)C(F)(F)C(F)(F)C(F)(F)C(F)(F)C(F)(F)C(F)(F)CCI` stands “inactive”; under `OCCCCC(F)(F)C(F)(F)C(F)(F)C(F)(F)F`, “inactive”; under `O=S(=O)(O)CCC(F)(F)C(F)(F)C(F)(F)C(F)(F)F`, “inactive”.
Regarding `CNS(=O)(=O)C(F)(F)C(F)(F)C(F)(F)C(F)(F)C(F)(F)C(F)(F)C(F)(F)C(F)(F)F`, the result was inactive.
Same read-out and setting: to `OCC(F)(F)C(F)(F)C(F)(F)C(F)(F)C(F)(F)C(F)(F)C(F)(F)C(F)(F)CO` belongs “inactive”.
As a reminder, the AC50 is the midpoint of the concentration-response curve, whichever way the signal moves. As to `C=CC(=O)OCC(F)(F)C(F)(F)C(F)(F)COC(=O)C=C`, the AC50 is 8.65 µM (active).
Regarding `OCC(F)(F)C(F)(F)C(F)(F)CO`, the result was inactive.
Same read-out and setting: to `NC(O)(C(F)(F)F)C(F)(F)F` belongs “inactive”; to `C=CC(=O)OCCC(F)(F)C(F)(F)C(F)(F)C(F)(F)F`, “inactive”.
For the compound `CCN(CCO)S(=O)(=O)C(F)(F)C(F)(F)C(F)(F)C(F)(F)C(F)(F)C(F)(F)C(F)(F)C(F)(F)F`, the compound was classed as inactive.
Regarding `NC(=O)C(F)(F)C(F)(F)C(F)(F)C(F)F`, the call was inactive.
With `OCC(F)(F)C(F)(F)C(F)(F)C(F)(F)C(F)(F)C(F)(F)CO`, the outcome was inactive.
Same read-out and setting: to `O=S(=O)(O)CCC(F)(F)C(F)(F)C(F)(F)C(F)(F)C(F)(F)C(F)(F)C(F)(F)C(F)(F)F` belongs “inactive”.
Take `O=C(O)C(F)(F)C(F)(F)C(F)(F)OC(F)(F)F`: the result was inactive.
In the case of `OCC(O)CC(F)(F)C(F)(F)C(F)(F)C(F)(F)F` (centres undefined), the call was inactive.
On the same count and under the same terms, to `NC(=O)C(F)(F)C(F)(F)C(F)(F)F` belongs “inactive”; to `NC(=O)C(F)(F)C(F)(F)C(F)(F)C(F)(F)C(N)=O`, “inactive”; to `CO[Si](C)(CCC(F)(F)C(F)(F)C(F)(F)C(F)(F)C(F)(F)C(F)(F)F)OC`, “inactive”.
